The results in this text go back to publication PMC4336329 (PLoS ONE, 2015).

About 14,000 (4.5%) of roughly 310,000 compounds showed an effect of 50% or more. Effects have a minus sign here. This is one part of a sample in which strong results are shown more often than they occur.
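Further: peak tail current of the secondary pulse compared with the same well before compound.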

Chain of human ether-à-go-go-related gene (hERG) potassium channel (Q12809 whole entry, looked up): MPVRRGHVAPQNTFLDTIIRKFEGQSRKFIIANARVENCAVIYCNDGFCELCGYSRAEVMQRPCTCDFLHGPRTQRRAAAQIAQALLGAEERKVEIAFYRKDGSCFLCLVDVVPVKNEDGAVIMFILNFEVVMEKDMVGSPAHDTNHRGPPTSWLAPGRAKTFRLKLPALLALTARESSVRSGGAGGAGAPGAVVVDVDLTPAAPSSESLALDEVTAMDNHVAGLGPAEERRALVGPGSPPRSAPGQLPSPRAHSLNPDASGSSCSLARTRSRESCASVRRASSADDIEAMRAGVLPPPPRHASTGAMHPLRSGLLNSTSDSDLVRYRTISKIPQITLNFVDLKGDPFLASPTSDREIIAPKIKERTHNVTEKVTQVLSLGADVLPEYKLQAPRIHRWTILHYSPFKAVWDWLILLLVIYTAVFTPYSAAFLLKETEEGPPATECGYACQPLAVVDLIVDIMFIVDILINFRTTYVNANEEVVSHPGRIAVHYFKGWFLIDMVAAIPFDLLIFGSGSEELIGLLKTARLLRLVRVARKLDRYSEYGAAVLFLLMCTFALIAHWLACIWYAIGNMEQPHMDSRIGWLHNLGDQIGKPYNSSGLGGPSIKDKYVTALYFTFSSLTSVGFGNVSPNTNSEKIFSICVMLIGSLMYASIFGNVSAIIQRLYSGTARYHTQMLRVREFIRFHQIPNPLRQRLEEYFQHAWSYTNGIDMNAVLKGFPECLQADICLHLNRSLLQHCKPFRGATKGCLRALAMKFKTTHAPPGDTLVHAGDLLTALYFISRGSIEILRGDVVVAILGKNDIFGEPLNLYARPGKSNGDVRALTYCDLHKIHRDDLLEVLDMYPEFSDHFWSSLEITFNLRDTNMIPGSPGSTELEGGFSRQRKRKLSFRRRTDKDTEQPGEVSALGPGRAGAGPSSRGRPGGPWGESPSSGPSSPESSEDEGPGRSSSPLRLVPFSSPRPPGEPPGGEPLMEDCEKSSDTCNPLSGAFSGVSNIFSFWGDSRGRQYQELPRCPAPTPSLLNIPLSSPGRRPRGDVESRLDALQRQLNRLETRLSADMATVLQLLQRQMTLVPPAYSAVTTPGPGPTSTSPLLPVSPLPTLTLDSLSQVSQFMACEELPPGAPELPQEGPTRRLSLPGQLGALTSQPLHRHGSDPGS

This test concerns the target human ether-à-go-go-related gene (hERG) potassium channel (human, UniProt Q12809). Nature of the test: primary screen, population patch clamp on CHO cells stably expressing hERG; higher = less effect of the substance.
Consider `O=C(c1ccc(F)cc1)C1CCN(C(=O)c2ccncc2)CC1`, for which the “hERG current change (%, negative = inhibition) at 10uM” value was -22.4%.

`CC(=O)Nc1ccc(SCCC2CCCCN2C)cc1` (centres unmarked): the “hERG current change (%, negative = inhibition) at 10uM” value is given as 7.77%.

Regarding `c1ccc(CCCc2nc(-c3ccccn3)no2)cc1`, the “hERG current change (%, negative = inhibition) at 10uM” value came to -7.53%.

As to `Cc1c(CN2CCC(n3nccc3NC(=O)C3CCOC3)CC2)[nH]c2ccccc12` (centres unmarked), the “hERG current change (%, negative = inhibition) at 10uM” value is recorded as -30.6%.

With `CC(C)N1CCN(Cc2cc3c(cc2Cl)OCO3)CC1CCO` (centres unmarked), the “hERG current change (%, negative = inhibition) at 10uM” value is recorded as -2.34%.

In the case of `CC(C)[C@H](NC(=O)c1cc2cc(Cl)ccc2n1C)C(=O)N[C@@H](C(=O)O)c1ccccc1`, the “hERG current change (%, negative = inhibition) at 10uM” value came to 15.9%.

With `Cc1ccc(C(=O)N/C(=C\c2cccc([N+](=O)[O-])c2)C(=O)OCN2C(=O)c3ccccc3C2=O)cc1`, the “hERG current change (%, negative = inhibition) at 10uM” value worked out at -11%.

`CC1CCN(CC(O)COc2ccc(C(=O)c3ccccc3)cc2)CC1` (centres unmarked): the “hERG current change (%, negative = inhibition) at 10uM” value is reported as -67.4%.

Take `CCN(CC)S(=O)(=O)c1ccc(NC(=O)CCN2C(=O)C3CC=CCC3C2=O)cc1` (centres unmarked): the “hERG current change (%, negative = inhibition) at 10uM” value is listed as -30%.

On to `Cc1ccnc(NC2CCCCC2)c1`, for which the “hERG current change (%, negative = inhibition) at 10uM” value was found to be 20.4%.

For the compound `Cc1ccc(S(=O)(=O)Oc2ccc(/C=C3\N=C(c4cccc(C)c4)OC3=O)cc2)cc1`, the “hERG current change (%, negative = inhibition) at 10uM” value is given as 1.5%.

On to `Cc1cc(C)c(NC(=O)COC(=O)c2c(C)noc2C)c(Cl)c1`, for which the “hERG current change (%, negative = inhibition) at 10uM” value is on record as 13.8%.

For `O=C(CCN1C(=O)c2ccccc2S1(=O)=O)Nc1cccc2ccccc12`, the “hERG current change (%, negative = inhibition) at 10uM” value was -5.33%.

Take `COC(=O)c1ccc(CN(c2ccccn2)S(=O)(=O)c2ccccc2)cc1`: the “hERG current change (%, negative = inhibition) at 10uM” value is 14.1%.

As for `CCc1cccc(NC(=O)COC(=O)C2CCN(c3ccc(C(F)(F)F)cn3)CC2)c1`, the “hERG current change (%, negative = inhibition) at 10uM” value is -4.68%.

In the case of `COCCn1c(N)c(N(Cc2ccccc2)C(=O)c2ccc3ccccc3c2)c(=O)[nH]c1=O`, the “hERG current change (%, negative = inhibition) at 10uM” value is given as 7.55%.

With `COc1ccc(/C=C/CN2CCCC(CCC(=O)NCc3ccc(F)c(F)c3)C2)cc1` (centres unmarked), the “hERG current change (%, negative = inhibition) at 10uM” value is listed as -72.8%.

Turning to `Cc1ccc(-c2csc(NC(=O)c3ccc(Br)cc3)c2C(=O)O)cc1`, the “hERG current change (%, negative = inhibition) at 10uM” value is given as 46.9%.

As to `C=CCC1NS(=O)(=O)OC2CCCC12` (centres unmarked), the “hERG current change (%, negative = inhibition) at 10uM” value was 10.6%.

Turning to `CCn1c(SCC(=O)Nc2nc(-c3ccccc3)cs2)nnc1-c1ccccc1O`, the “hERG current change (%, negative = inhibition) at 10uM” value is reported as -20.8%.

Take `CN(CC(=O)Nc1c(Cl)cccc1Cl)C(=O)CC1OC(=O)c2ccccc21` (centres unmarked): the “hERG current change (%, negative = inhibition) at 10uM” value is on record as -2.8%.

Consider `CCOC(=O)C1CCCN(C(c2ccccn2)c2c(C)[nH]c3ccccc23)C1` (centres unmarked), for which the “hERG current change (%, negative = inhibition) at 10uM” value was -54.3%.

For `Cc1ccc(S(=O)(=O)N2CCN(Cc3cc(=O)n4ccccc4n3)CC2)c(C)c1`, the “hERG current change (%, negative = inhibition) at 10uM” value is reported as -80.6%.

Take `CCOc1ccc(OCC)c(NC(=O)C2CCCN(C(=O)c3ccc(Cl)cc3)C2)c1` (centres unmarked): the “hERG current change (%, negative = inhibition) at 10uM” value came out at -34%.

As for `Clc1ccc(-c2nc(N3CCCCC3)nc3ccccc23)cc1`, the “hERG current change (%, negative = inhibition) at 10uM” value was 4.29%.

With `O=C(c1cccc(S(=O)(=O)Nc2ccccc2F)c1)N1CCN(c2ccccc2F)CC1`, the “hERG current change (%, negative = inhibition) at 10uM” value is -21.5%.

Consider `CC(On1nnc2ccccc21)C(=O)N1CCN(Cc2ccccc2)CC1` (centres unmarked), for which the “hERG current change (%, negative = inhibition) at 10uM” value is 18.2%.

Consider `CCOC(=O)c1oc2ccccc2c1COC(=O)CNC(=O)c1cccc(C)c1`, for which the “hERG current change (%, negative = inhibition) at 10uM” value is 3.66%.

For `Cn1nc(C(F)(F)F)c(-c2ccc(F)cc2)c1NC(=O)c1ccco1`, the “hERG current change (%, negative = inhibition) at 10uM” value was -32.8%.

As to `COc1ccc(C2CC(=O)N(CCC[NH+](C)CCc3ccc(OC)c(OC)c3)C2)cc1.O=C([O-])C(=O)[O-]` (centres unmarked), the “hERG current change (%, negative = inhibition) at 10uM” value is on record as -74.7%.

For the compound `CCOc1ccc(C(=O)Nc2cccc(-c3ccc4nncn4n3)c2)cc1`, the “hERG current change (%, negative = inhibition) at 10uM” value is 12.5%.

On to `CN(CC(=O)N1CCCCCC1)S(=O)(=O)c1ccc(Br)s1`, for which the “hERG current change (%, negative = inhibition) at 10uM” value amounted to -9.92%.

With `CCOC(=O)c1cnc2ccccc2c1Nc1cccc(C(=O)O)c1.Cl`, the “hERG current change (%, negative = inhibition) at 10uM” value is on record as 15.3%.

As for `CC(C)[C@@H](CSc1ccccc1)N1CCN(Cc2ccccc2)CCC1=O`, the “hERG current change (%, negative = inhibition) at 10uM” value is given as -63.4%.

Regarding `O=S(=O)(Nc1cc(F)ccc1F)c1cccc2nonc12`, the “hERG current change (%, negative = inhibition) at 10uM” value was -83.6%.

For `COc1ccc(CCNC(=O)c2cc3sccc3n2C)cc1OC`, the “hERG current change (%, negative = inhibition) at 10uM” value is -6.67%.

For the compound `CSCCC(NC(=O)COc1ccccc1)C(=O)OCc1ccc([N+](=O)[O-])cc1` (centres unmarked), the “hERG current change (%, negative = inhibition) at 10uM” value was -70.8%.

Consider `Cc1cc(/C=C2\SC(=Nc3ccc(N4CCOCC4)cc3)N(C)C2=O)c(C)n1-c1cccnc1`, for which the “hERG current change (%, negative = inhibition) at 10uM” value is listed as 11.3%.

For `O=C(Nc1ccc(O)cc1)C1CCCO1` (centres unmarked), the “hERG current change (%, negative = inhibition) at 10uM” value was 16.4%.

`Cc1cc(C)cc(N(CC(=O)N2CCOCC2)S(=O)(=O)c2ccccc2)c1`: the “hERG current change (%, negative = inhibition) at 10uM” value is -56.1%.

With `Cc1cc(Cl)c(OCCCNCc2ccccc2)c(Br)c1.O=C(O)C(=O)O`, the “hERG current change (%, negative = inhibition) at 10uM” value is recorded as -51.8%.

With `O=C1CCN(CCc2ccccc2)CCN1[C@H](CSc1ccccc1)Cc1ccccc1`, the “hERG current change (%, negative = inhibition) at 10uM” value is -77.1%.

Take `COc1ccc(S(=O)(=O)N(CC(=O)NC2CC2)c2ccc(C)cc2)cc1`: the “hERG current change (%, negative = inhibition) at 10uM” value amounted to -0.125%.

Take `CC1CN(C(=O)c2ccc(-c3cccc(C(F)(F)F)c3)o2)CC(C)O1` (centres unmarked): the “hERG current change (%, negative = inhibition) at 10uM” value is -43.7%.

In the case of `Nc1c(C(=O)Nc2ccc(F)cc2)sc2nc(-c3ccco3)ccc12`, the “hERG current change (%, negative = inhibition) at 10uM” value is given as -9.67%.

In the case of `COC(=O)C1=CNC=C(C(=O)OC)C1c1ccc(Cl)cc1`, the “hERG current change (%, negative = inhibition) at 10uM” value is -8.91%.

As for `COCCNC(=O)C1CC2Cn3c(nc4ccccc43)C2N1C` (centres unmarked), the “hERG current change (%, negative = inhibition) at 10uM” value is 11.2%.

Turning to `CCn1c(SCC(=O)Nc2ccc(F)cc2)nnc1-c1cnccn1`, the “hERG current change (%, negative = inhibition) at 10uM” value was -56.8%.

For the compound `C=C(C)C(=O)N1CC2(CC(c3cccc(NC(=O)/C=C\C=C/C)c3)=NO2)C[C@H]1C(N)=O` (some centres unmarked), the “hERG current change (%, negative = inhibition) at 10uM” value is on record as 0.942%.

For `CN(C)S(=O)(=O)Oc1ccccc1C(=O)Nc1ccc(F)cc1F`, the “hERG current change (%, negative = inhibition) at 10uM” value was 2.34%.
